Experimental data: PubChem BioAssay
Values without a mark were called inactive.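 Rule for the calls: active = inhibition at or above 50% relative to wild type and mutant plate controls; inactive = inhibition below 50%.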

Test: loss of swimming-algae plug formation – whole organism, Chlamydomonas reinhardtii, WT vs cilia-less mutant, absorbance, 96-well, primary screen (AID 463189);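 note: 0% = wild type cc124 cells in DMSO and 100% = ciliumless bld1 mutant cells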
Details: Chlamydomonas reinhardtii gravitaxis, OD600 absorbance, 2 days; at 10 µM; hits give high values

Row | Structure (SMILES) | inhibition
1 | CCOC(=O)Cn1c(SC)nc2sc3c(c2c1=O)CC(C)(C)OC3 | -3.53%
2 | Cc1cc(C)nc(CC(N)=O)n1 | 14.5%
3 | Cc1nnc2n(-c3ccccc3)c(=O)c3c4c(sc3n12)CC(C)CC4 (centres undefined) | -24.5%
4 | COc1cc(C(=O)OCCN2CCCCC2)ccc1O | 17.1%
5 | N#Cc1c(NC(=O)CCC(=O)O)sc2c1CCCC2 | -7.91%
6 | CCCCc1ccc(NC(=O)CSC2=C(C#N)C(c3ccco3)C3=C(CCCC3=O)N2)cc1 (centres undefined) | -5.66%
7 | COC(=O)c1ccc(CSc2ncnc3c2sc2nc(N4CCOCC4)c4c(c23)CCCC4)o1 | -7.35%
8 | Cc1ccnc(N2CCN(c3cc(C)c(C#N)c4nc5ccccc5n34)CC2)c1 | -4.75%
9 | Cc1nc(Nc2ncc3c(n2)CC(C)(C)CC3=O)nc2ccccc12 | -7.48%
10 | COCc1[nH]nc2c1C(c1ccccc1OC)C(C#N)=C(N)O2 (centres undefined) | 31.9%
11 | CC(=O)N1CCN(c2nc(CC(C)C)c3c(c2C#N)CCC3)CC1 | -18%
12 | CCOCCN(C(=O)COC)c1cccc(OC)c1 | -16.2%
13 | N/C(=N\c1nc2ccccc2o1)NC(=O)c1ccccc1NC(=O)c1ccccc1 | 9.27%
14 | Cc1ccc(C(C)C)c(OCCNc2nc3c(c(=O)n(C)c(=O)n3C)n2C)c1 | -2.79%
15 | Cc1nc(SCC(N)=O)[nH]c(=O)c1Cc1ccc(OC(C)C)cc1 | -1.58%
16 | CCOc1ccc(Cc2nc(N)nc(N)n2)cc1 | 6.25%
17 | Cc1nc(NCc2ccccc2)c(C(N)=O)c2c1COC(C)(C)C2 | -5.71%
18 | Cc1nc2n[nH]c(N)c2c2c1COC(C)(C)C2 | 3.25%
19 | C=CCNC(=O)C(C#N)c1nc2ccccc2nc1N1CCCCCC1 (centres undefined) | 10.7%
20 | CC(C)C(C(=O)Nc1ncn[nH]1)N1C(=O)c2ccccc2C1=O (centres undefined) | 0.44%

Row | Structure (SMILES) | inhibition
21 | CCCCOc1cccc(-c2nnc(N)s2)c1 | -2.21%
22 | COc1ccc(OC(=O)c2cc3ccccc3o2)cc1 | -0.854%
23 | CCNc1nc(NC(C)C)nc(N(C#N)C(C)C(=O)N(C)C)n1 (centres undefined) | 19.9%
24 | CCOC(=O)CSc1nc(-c2ccncc2)ccc1C#N | -7.15%
25 | CCOc1cccc(-c2nnc3sc(C4CCCCC4)nn23)c1 | 36.1%
26 | CCCCn1c(O)c(C=NCCCN(C)C)c(=O)[nH]c1=O | 10.3%
27 | COc1cccc(C2C(C#N)=C(N)Oc3cc(C)[nH]c(=O)c32)c1OC (centres undefined) | 9.96%
28 | Cc1cc(=O)oc(C)c1C(=O)Nc1cccc2nonc12 | -5.97%
29 | COc1cc(OC)cc(C(=O)N2CCC(N3CCN(c4ccccc4)CC3)CC2)c1 | -4.18%
30 | Cc1ccc2[nH]c3c(c2c1)CN(C(=O)CN1CCN(c2ccccn2)CC1)CC3 | 10.4%
31 | COC(=O)c1sccc1NC(=O)c1c(C)cc(=O)oc1C | -11.2%
32 | CCN(CC)c1ccc2cc(-c3nnc(-c4ccncc4)o3)c(=O)oc2c1 | 6.54%
33 | CC(C)(C)NC(=O)CSc1nsc(SCC(=O)NC(C)(C)C)c1C#N | 12.4%
34 | COC(=O)CN(c1nc(C)c(Br)c(OC)n1)S(=O)(=O)c1ccc(C)cc1 | -5.5%
35 | COc1cc(C2C3C(=O)N(c4ccccc4)C(=O)C3ON2c2ccccc2)ccc1O (centres undefined) | -1.03%
36 | Cc1ccc(C2C(C(=O)c3cc4ccccc4o3)=C(O)C(=O)N2CCCN(C)C)cc1 (centres undefined) | -1.22%
37 | CC(C)C1Cc2c(C#N)c(N)n(C)c(=S)c2CO1 (centres undefined) | -8.05%
38 | CCC12CN3CC(CC)(CN(C1)C3c1c(O)ccc3ccccc13)C2=O (centres undefined) | 6.95%
39 | CCOc1ccc(CCNC(=O)C(O)c2ccccc2)cc1 (centres undefined) | 25.5%
